The list is not random: actives were taken first. Their share in the collection is about 21%.
NS1 inh – inhibitors of influenza NS1 protein function | Potency, µM (highest dose often 46.1 µM), inactives show at the highest dose activity, positive = more growth | hit rate 0.4% among 270,000; calls by dose curve; note: potency is the fitted concentration of half-maximal effect; actives are rising curves; nearly all actives have a fitted effect of over 50% in size
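In this qHTS, NS1 from influenza A is expressed in budding yeast, where it slows growth. Cells are switched from glucose to 2% galactose medium (pH 6.0, -URA), treated with compound, and growth recovery is read at OD600.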
Pf growth 96h – P. falciparum growth inhibition at 96 hour, primary screen for plastid delayed-death inhibitors; P. falciparum luciferase reporter growth, 96 h; Potency, µM (highest dose often 28.7 µM), for inactives: at the highest dose activity change, negative = inhibition, usual class: inhibitors; hit rate 6.9% among 320,000; AID 504834; note: potency is the fitted concentration of half-maximal effect; % is set by controls: 0 for no effect and ±100 for the full control effect
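Erythrocytes infected with luciferase-expressing P. falciparum were dispensed at 2% hematocrit and 0.05% parasitemia (final), then incubated with compounds 96 hours at 37 C in 5% CO2. Luminescence after detection reagent addition reported growth.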
Shiga inhibitor – Shiga toxin inhibition; inhibition, % at 38.7 µM; hit rate 9.2% among 290,000; Vero cells, Shiga toxin protein synthesis inhibition reporter; in the data active = inhibition mostly above about 28%, no sharp cut-off; inactive = mostly below about 43%; note: 0% is about no effect
CHX counter – counter-screen hit for Shiga toxin inhibitors, cycloheximide; cell reporter, cycloheximide protein synthesis inhibition counterscreen; max response, %; hit rate 12% among 300,000; in the data active = max response mostly above about 13%, no sharp cut-off; inactive = mostly below about 14%; note: read at 38.3 µM for the half of the compounds with a filed dose; 0% is about no effect
Pf growth 48h – P. falciparum growth inhibition at 48 hours (one generation) | AID 504832 | P. falciparum luciferase growth in erythrocytes, 48 h | Potency, µM (top dose mostly 28.7 µM), inactives show top-dose activity change, negative = inhibition, actives largely listed as inhibitors | hit rate 5.9% among 310,000; note: potency is the fitted concentration of half-maximal effect; % is set by controls: 0 for no effect and ±100 for the full control effect
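Firefly luciferase activity from engineered P. falciparum reports growth; inhibitors lower the luminescent signal. Cultures contained 2% hematocrit erythrocytes at 0.1% final parasitemia.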
Giardia FBPA inh – inhibitors of Giardia lamblia fructose-1,6-bisphosphate aldolase. A8B2U2. purified Giardia FBPA. Potency, µM (top dose mostly 59.6 µM), without a hit: top-dose activity, negative = inhibition, most hits filed as inhibitors. hit rate 0.71% among 290,000. AID 2451; note: potency is the fitted concentration of half-maximal effect; % is set by controls: 0 for no effect and ±100 for the full control effect; nearly all actives have a fitted effect of over 55% in size
Target sequence (A8B2U2 whole entry, looked up): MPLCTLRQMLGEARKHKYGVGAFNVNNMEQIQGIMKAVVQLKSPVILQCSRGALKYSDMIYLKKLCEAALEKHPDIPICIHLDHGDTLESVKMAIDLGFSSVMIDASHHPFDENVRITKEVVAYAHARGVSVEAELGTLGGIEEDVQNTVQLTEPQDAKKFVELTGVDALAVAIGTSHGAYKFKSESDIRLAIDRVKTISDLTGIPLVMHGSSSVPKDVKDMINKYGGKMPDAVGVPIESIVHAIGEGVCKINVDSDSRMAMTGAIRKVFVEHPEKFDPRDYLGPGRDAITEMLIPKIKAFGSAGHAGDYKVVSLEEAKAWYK
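40 nM FBPA preincubated 10 min at RT with compound (up to 57.5 uM final), then substrate plus GAPDH/TPI/NAD/arsenate coupling and diaphorase/resazurin added. Fluorescence read after 20 min at RT, 525/598 nm.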
* hit, by the source's call; i = inactive; ? = inconclusive; . = no result given. Unless noted, calls come from the whole dose curve; as a rule, active = well fitted curve in the direction sought with a large enough effect; inconclusive = small, poorly fitted or top-dose-only effect, or another doubt; inactive = no such curve, though single readings can be large; an effect the other way counts as inactive or inconclusive.

SMILES	NS1 inh	Pf growth 96h	Shiga inhibitor	CHX counter	Pf growth 48h	Giardia FBPA inh
COc1ccc(NC(=S)NC(=O)C2CCC2)cc1	-20.9%	8.8%	42.7*	40.0*	35.8%	.
CCOc1cccc(C(=O)NC(=S)Nc2cccc(NC(=O)c3ccccc3Cl)c2)c1	16.8%	?	24.5	13.8*	-3.7%	-2.4%
COc1ccc(CNC(=O)Cn2cccc2C(=O)c2ccccc2C)cc1	-11.0%	?	59.6*	71.3*	40.2%	19.2%
CCOC(=O)Nc1ccc(OC)c([N+](=O)[O-])c1	.	-0.2%	-6.6	6.1	14.7µM*	-0.5%
CC(=O)Nc1ccc(C(=O)COC(=O)C2CC3CCCC(C2)C3=O)cc1 (stereo not given)	.	41.7%	.	.	36.5%	.
NCCc1cnc(-c2cccc(C(F)(F)F)c2)[nH]1	.	.	-17.5	3.9	.	-9.7%
COc1cccc(Nc2ncc3nc(-c4cccs4)c(=O)n(-c4ccccc4)c3n2)c1	.	.	.	.	.	-0.4%
NC(=O)Nc1ccc(C(=O)OCC(=O)Nc2sccc2C(N)=O)cc1	.	-10.6%	.	.	49.9%	.
CCOC(=O)c1cc2c(C)n(-c3ccc(N(C)C)cc3)c(C)c2cc(C(=O)OCC)c1=O	0.8%	3.29µM*	9.0	19.3	?	-6.4%
Cc1cccc(C)c1OCc1cc(C(=O)NCC2CCCCC2)no1	3.1%	21.5%	-5.1	-3.4	7.8%	.
CC(C)C[C@@H](CC(=O)N[C@@H](CCC(=O)O)CC(=O)O)NC(=O)[C@@H]1CNCC[C@H]1NC(=O)C[C@H](CCCN)NC(=O)C[C@H](Cc1ccccc1)NC(=O)[C@@H]1CCCC[C@H]1N	.	.	.	.	.	-17.5%
Cc1ccc(NC(=O)N2CCN(C(=O)c3ccco3)CC2)cc1Cl	-3.2%	35.9%	-4.5	-3.6	?	-9.4%
CC(C)C[C@H](NC(=O)N1CCn2c1nc1ccccc12)C(=O)NC1CCCCC1	-4.0%	11.7%	3.3	-1.0	0.0%	-5.8%
COc1ccc(C(c2c(NC(=O)c3ccco3)sc(C)c2C)N2CCOCC2)cc1 (stereo not given)	.	10.4%	.	.	?	.
CC(=O)c1cccc(NC(=O)C(C)OC(=O)/C=C/c2cccs2)c1 (stereo not given)	.	79.8%	.	.	1.1%	.
CCCCOc1cccc(C(=O)NC(=S)Nc2cccnc2)c1	18.2%	52.1%	-3.5	9.8	27.1%	-20.0%
CN(CC(=O)Nc1ccccc1Br)C(=O)CN1CCN(Cc2ccc(Cl)cc2)CC1	.	0.3%	.	.	?	.
CC(=O)c1ccc(NC(=O)c2cnn3ccccc23)cc1	-13.1%	10.4µM*	55.3*	43.9*	.	-10.7%
N#Cc1ccsc1NC(=O)CN1CCN(c2ccccc2O)CC1	-3.2%	?	-9.7	-1.7	-12.4%	-12.6%
O=C(NCCCc1ccccc1)Nc1cccc(Cl)c1	-57.4%	11.5%	24.0*	34.7*	?	-8.8%
COC(=O)c1ccc(NC(=S)NC(=O)C2CCC2)cc1	-27.2%	50.9%	63.9*	25.8*	27.7%	.
CCOC(=O)c1sc(NC(=O)Nc2ccccc2)cc1C	-18.5%	-106.8%	99.0*	151.5*	-55.3%	-26.1%
Cc1ccc(SCC(=O)NCc2ccco2)cc1	1.4%	?	39.6	17.1*	?	-0.5%
C=CCN(c1ccc(C(=O)OC)cc1)S(=O)(=O)c1ccccc1	.	29.3%	92.2*	33.2*	36.2%	5.1%
COc1ccc(-c2cnc(N)nc2-c2ccc(OC)cc2)cc1	3.8%	-18.8%	1.6	-1.9	-19.9%	9.2%
SMILES	NS1 inh	Pf growth 96h	Shiga inhibitor	CHX counter	Pf growth 48h	Giardia FBPA inh
O=C(CN1C(=O)S/C(=C/c2ccc(N3CCOCC3)cc2)C1=O)N1CCOCC1	4.4%	151.4%	35.6*	17.4*	86.1%	4.3%
C#CCOCCOCCOCCNc1nc(N2CCN(C(=O)CCCCCCCCCCNC(=O)[C@@H](CCC(=O)O)n3cc(CCCCCN)nn3)CC2)nc(N2CCN(C(=O)CCCCCCCCCCNC(=O)[C@H](CCCCN)n3cc(C[C@@H](C)CC)nn3)CC2)n1	.	?	.	.	5.86µM*	.
COc1cccc(-c2cc(C(=O)Nc3cccnc3)no2)c1	-78.8%	.	79.9*	31.1*	186.9%	-0.6%
COC(=O)NC(=C(Cl)Cl)S(=O)(=O)c1ccccc1	16.3%	?	128.2*	81.8*	?	0.8%
COc1ccc(S(=O)(=O)N2CC3CCCN3c3ccc(C(F)(F)F)cc32)cc1 (stereo not given)	21.3%	13.1µM*	2.2	-1.1	?	1.4%
CC1=C(C)C(C)=C(C#N)C(=C(C#N)C#N)N1	6.3%	6.9%	-8.6	-0.9	2.3%	?
COc1cc(/C=N/Nc2ccc(C(=O)O)cc2)ccc1O	.	22.6%	-8.2	5.3	i	4.4%
